# Experimental data: PubChem BioAssay (NCI)
# The panel holds about 79,000 compounds, 15% with a hit somewhere; the sample as a whole holds those more often. Unmarked numbers belong to inactive results. Activity calls are given as the source filed them. No stated cut-off is given here; in the data, active means growth inhibition above about 70%; inactive means the rest.
# Assays:
# [1] = NCI Yeast Anticancer Drug Screen. Data for the rad50 strain (AID 155);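 further: 0% = growth of vehicle-only cultures of the same strain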; conditions: S. cerevisiae rad50 strain growth inhibition, stronger effect = higher value
# Outline: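 A DNA repair-deficient yeast mutant serves as the test organism; compound-induced growth inhibition is calculated against vehicle-treated cells.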
# [2] = NCI Yeast Anticancer Drug Screen. Data for the mec2-1 strain (AID 157); conditions: S. cerevisiae mec2-1 strain, stronger effect = higher value
# Outline: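 Yeast mec2-1 mutant treated with compound. Readout: growth inhibition vs vehicle controls.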
# [3] = NCI Yeast Anticancer Drug Screen. Data for the sgs1 mgt1 strain (AID 161);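 further: 0% = growth of cultures given vehicle only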; conditions: S. cerevisiae sgs1 mgt1 strain, stronger effect = higher value
# Outline: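 Genetically altered yeast, compound exposure, growth inhibition relative to vehicle.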
# [4] = NCI Yeast Anticancer Drug Screen. Data for the cln2 rad14 strain (AID 165);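 further: 0% = growth equal to vehicle treated cultures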; conditions: S. cerevisiae cln2 rad14 strain, stronger effect = higher value
# Outline: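 cln2 rad14 yeast strain; compound exposure; growth inhibition read vs vehicle controls.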
# [5] = NCI Yeast Anticancer Drug Screen. Data for the bub3 strain (AID 167); conditions: S. cerevisiae bub3 mutant strain, stronger effect = higher value
# Outline: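 Inhibition values come from growth of compound-treated mutant yeast normalised to vehicle-treated controls.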
# [6] = NCI Yeast Anticancer Drug Screen. Data for the mlh1 rad18 strain (AID 175); conditions: S. cerevisiae mlh1 rad18 strain growth inhibition, stronger effect = higher value
# Outline: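 Yeast w/ defined DNA-repair lesions; compound exposure; growth vs vehicle controls → % inhibition.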
# [7] = at 5.0 µM (retest, dose inferred, filed as 0.5)
# [8] = at 50.0 µM (retest, dose inferred, filed as 5.0)
Structure (SMILES),"growth inhibition [1, 7] [%]","growth inhibition [1, 8]",growth inhibition ([1]; at 50.0 µM),"growth inhibition [2, 7] [%]","growth inhibition [2, 8]",growth inhibition ([2]; at 50.0 µM),"growth inhibition [3, 7] [%]","growth inhibition [3, 8]",growth inhibition ([3]; at 50.0 µM),"growth inhibition [4, 7] [%]","growth inhibition [4, 8]",growth inhibition ([4]; at 50.0 µM),"growth inhibition [5, 7] [%]","growth inhibition [5, 8]",growth inhibition ([5]; at 50.0 µM),"growth inhibition [6, 7]","growth inhibition [6, 8]",growth inhibition ([6]; at 50.0 µM)
COc1ccc([N+](=O)[O-])cc1[I+]c1cc([N+](=O)[O-])ccc1OC,19,95% (active),93.2% (active),58,89% (active),76.3% (active),49,95% (active),92.2% (active),16,86% (active),94.2% (active),9,85% (active),90.8% (active),57%,98% (active),95.7% (active)
N#CC1=CN=C2C=CC=C3N=C(C(Cl)(Cl)Cl)N=C1N32,19,93% (active),49.9%,7,97% (active),39.3%,28,97% (active),87.2% (active),2,91% (active),14.8%,-1,89% (active),20.3%,25%,95% (active),76.8% (active)
O=C1C=CC(=O)c2c1oc1ccccc21,14,98% (active),60.7%,6,99% (active),19%,13,99% (active),16.2%,13,79% (active),48.5%,30,98% (active),36%,23%,98% (active),57.8%
Cc1ccc(C)c(NC(=O)CCC(=O)C(C#N)c2cccc3ccccc23)c1 (centres undefined),-22,10%,-25.4%,3,11%,14.4%,-12,-4%,15.9%,-6,8%,-23.5%,-5,5%,10.3%,1%,3%,20.6%
c1ccc2c(c1)Nc1cc3ccccc3cc1N2,41,91% (active),74% (active),30,61%,43.1%,11,47%,36.3%,-9,41%,22.9%,39,80% (active),43.1%,37%,75% (active),61.6%
CCOC(=O)C(CCSC)C(=O)OCC,-1,-2%,11%,2,2%,12.8%,4,-2%,-0.15%,1,-1%,76.1% (active),-3,3%,-2.4%,-3%,-4%,2.35%
COc1cc(/C=C2/SC(=S)NC2=O)cc(OC)c1O,-18,29%,46.4%,3,49%,30.9%,1,42%,71.4% (active),-25,20%,-1.6%,-24,22%,42.6%,-1%,19%,41.2%
CCCCNC(=S)NC1C2CC3CC(C2)CC1C3 (centres undefined),-8,78% (active),97.4% (active),-4,64%,98.5% (active),-4,90% (active),97.9% (active),0,39%,92.2% (active),-8,24%,90.4% (active),-13%,93% (active),97.2% (active)
O=C(O)c1c2c(cc3c1CC1(Cc4cc5c(cc4C1=O)CCC5)C3)CCC2 (centres undefined),67,67%,89.4% (active),58,58%,87.5% (active),57,57%,87.3% (active),37,37%,88.7% (active),42,42%,87.2% (active),55%,55%,86.5% (active)
Clc1ccc(-c2cc(-c3cc(-c4ccc(Cl)c(Cl)c4)n[nH]3)[nH]n2)cc1Cl,-2,68%,91% (active),6,43%,22.8%,0,67%,65%,3,60%,29.7%,-14,89% (active),22.8%,19%,89% (active),65%
CCC[CH2][Sn]([CH2]CCC)([O]C(=O)c1cc(F)cc(F)c1)[O]C(=O)c1cc(F)cc(F)c1,54,54%,22.4%,26,26%,52.4%,65,65%,16.4%,18,18%,36.2%,21,21%,67.7%,21%,21%,68.1%
CN(C)CCNc1ccc(O)c2sc3ccccc3c(=O)c12,0,82% (active),81.8% (active),-6,56%,42.8%,-7,70% (active),48.1%,-7,19%,30.6%,-9,3%,33.4%,-5%,81% (active),51%
O=S1(=O)CS(=O)(=O)OCCCO1,10,10%,-15.7%,8,8%,-32.8%,7,15%,-23.4%,12,9%,-9.45%,7,7%,-30.1%,11%,16%,-59.5%
O=C(CC(c1ccccc1Cl)C(C(=O)O)c1ccccc1)c1ccccc1 (centres undefined),4,72% (active),81% (active),4,71% (active),71.7% (active),6,72% (active),92.5% (active),6,83% (active),91.5% (active),-4,67%,43.6%,-1%,78% (active),92.1% (active)
COc1ccc(C2=C(Cl)C(=O)N(c3ccc(OC)cc3OC)C(=O)C2(Cl)Cl)cc1,4,42%,74.5% (active),-9,36%,89.9% (active),5,54%,70.8% (active),-9,25%,44.5%,-5,28%,56.5%,3%,8%,79.8% (active)
COc1ccc2c(c1)CC[C@@H]1[C@@H]2CC[C@]2(C)/C(=N/OCCN3CCCCC3)CC[C@@H]12,60,97% (active),76.3% (active),56,98% (active),71.2% (active),33,97% (active),86.8% (active),20,96% (active),78.7% (active),33,98% (active),79.8% (active),80% (active),98% (active),83% (active)
CNC(Cc1ccccc1)c1ccc(OC)c2ccccc12 (centres undefined),3,9%,18.2%,6,-16%,10.2%,-3,-10%,14.8%,-1,11%,7.7%,27,25%,51.7%,-2%,40%,21.6%
CCOP(=O)(C=C=C1CCC2[C@@H]3CCc4cc(OC)ccc4C3CC[C@]12C)OCC (some centres undefined),5,97% (active),97.7% (active),-1,99% (active),98.3% (active),3,98% (active),98% (active),1,98% (active),97.8% (active),13,98% (active),98% (active),-7%,98% (active),98% (active)
